Measurements published in PubChem BioAssay.
Active and inactive are the calls of the source.

Legend:
[1] = tested on: PRMT1 (protein arginine N-methyltransferase 1); experiment: PRMT1 binders on small-molecule microarrays, primary screen, biochemical, small-molecule microarray, 635 nm fluorescence (AID 1088); details: small-molecule microarray binding, higher = more signal;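 note: binding of Prmt1 protein to compounds spotted on small-molecule microarray slides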
[2] = yeast growth modulation, basal conditions, primary screen, YJM789 clinical isolate, OD600, 24 h (AID 1089);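 note: growth of clinical yeast isolate S. cerevisiae YJM 789 seeded 1000 cells per well; test concentration not given here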; details: S. cerevisiae YJM789 growth, higher = more signal, called active from +8 up or from −8 down
[3] = fission yeast growth modulation, primary screen, strain 972, OD600, 24 h, no modulator (AID 1090);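 note: basal condition with compound alone and no growth modifier present; test concentration not given here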; details: S. pombe 972 growth, higher = more signal, called active from +8 up or from −8 down
[4] = S. cerevisiae growth modulation with rapamycin, primary screen, strain BY4716, OD600, 96 h (AID 1091); details: higher = more signal, called active from +8 up or from −8 down; note: test concentration not given here
[5] = molecular target: Torsin-1A-interacting protein 2 (Homo sapiens) (UniProt Q8NFQ8); experiment: LULL1 binders on small-molecule microarray, primary screen, cell lysate, human LULL1 lysate, 635/667 nm fluorescence (AID 1092); details: hLULL1 lysate binding, 635 nm fluorescence, higher = more signal;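 note: probe is lysate of COS7 cells overexpressing human LULL1; score merges per-feature 667 nm fluorescence with signal-to-noise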
[6] = E. coli growth modulation, two-sided OD650, primary screen, E. coli filamentation project, strain DRC41, 24 h (AID 1093); details: OD650, 24 h, higher = more signal, called active from +8 up or from −8 down;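 note: MC1000 strain lacking acrAB efflux and sulA so SOS filamentation is blocked; test concentration not given here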
[7] = small-molecule microarray binders of probe aLefty2, primary screen, biochemical, biotinylated probe, 635/667 nm fluorescence (AID 1094); details: higher = more signal;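 note: score merges spot fluorescence near 667 nm with spot signal-to-noise ratio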
[8] = tested on: Noggin (protein binding on small-molecule microarray); experiment: Noggin binders on small-molecule microarray, primary screen, biochemical, 635/667 nm fluorescence (AID 1095); details: 635 nm fluorescence, higher = more signal;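 note: score merges 667 nm feature fluorescence with signal to noise over triplicate slides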
[9] = molecular target: Neurogenic locus notch homolog protein 3 (Homo sapiens) (UniProt Q9UM47); experiment: NOTCH3 binders on small-molecule microarray, primary screen, biochemical, 635/667 nm fluorescence (AID 1096); details: NOTCH3 binding, 635 nm fluorescence, higher = more signal
[10] = small-molecule microarray binders of probe aEGFR, primary screen, biochemical, biotinylated probe, 635/667 nm fluorescence (AID 1097); details: higher = more signal;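 note: probe is a biotinylated anti-EGFR antibody binding compounds printed on slides; score combines fluorescence near 667 nm and signal to noise of each spot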

Sequence of Neurogenic locus notch homolog protein 3 (Homo sapiens) (Q9UM47 whole entry, looked up): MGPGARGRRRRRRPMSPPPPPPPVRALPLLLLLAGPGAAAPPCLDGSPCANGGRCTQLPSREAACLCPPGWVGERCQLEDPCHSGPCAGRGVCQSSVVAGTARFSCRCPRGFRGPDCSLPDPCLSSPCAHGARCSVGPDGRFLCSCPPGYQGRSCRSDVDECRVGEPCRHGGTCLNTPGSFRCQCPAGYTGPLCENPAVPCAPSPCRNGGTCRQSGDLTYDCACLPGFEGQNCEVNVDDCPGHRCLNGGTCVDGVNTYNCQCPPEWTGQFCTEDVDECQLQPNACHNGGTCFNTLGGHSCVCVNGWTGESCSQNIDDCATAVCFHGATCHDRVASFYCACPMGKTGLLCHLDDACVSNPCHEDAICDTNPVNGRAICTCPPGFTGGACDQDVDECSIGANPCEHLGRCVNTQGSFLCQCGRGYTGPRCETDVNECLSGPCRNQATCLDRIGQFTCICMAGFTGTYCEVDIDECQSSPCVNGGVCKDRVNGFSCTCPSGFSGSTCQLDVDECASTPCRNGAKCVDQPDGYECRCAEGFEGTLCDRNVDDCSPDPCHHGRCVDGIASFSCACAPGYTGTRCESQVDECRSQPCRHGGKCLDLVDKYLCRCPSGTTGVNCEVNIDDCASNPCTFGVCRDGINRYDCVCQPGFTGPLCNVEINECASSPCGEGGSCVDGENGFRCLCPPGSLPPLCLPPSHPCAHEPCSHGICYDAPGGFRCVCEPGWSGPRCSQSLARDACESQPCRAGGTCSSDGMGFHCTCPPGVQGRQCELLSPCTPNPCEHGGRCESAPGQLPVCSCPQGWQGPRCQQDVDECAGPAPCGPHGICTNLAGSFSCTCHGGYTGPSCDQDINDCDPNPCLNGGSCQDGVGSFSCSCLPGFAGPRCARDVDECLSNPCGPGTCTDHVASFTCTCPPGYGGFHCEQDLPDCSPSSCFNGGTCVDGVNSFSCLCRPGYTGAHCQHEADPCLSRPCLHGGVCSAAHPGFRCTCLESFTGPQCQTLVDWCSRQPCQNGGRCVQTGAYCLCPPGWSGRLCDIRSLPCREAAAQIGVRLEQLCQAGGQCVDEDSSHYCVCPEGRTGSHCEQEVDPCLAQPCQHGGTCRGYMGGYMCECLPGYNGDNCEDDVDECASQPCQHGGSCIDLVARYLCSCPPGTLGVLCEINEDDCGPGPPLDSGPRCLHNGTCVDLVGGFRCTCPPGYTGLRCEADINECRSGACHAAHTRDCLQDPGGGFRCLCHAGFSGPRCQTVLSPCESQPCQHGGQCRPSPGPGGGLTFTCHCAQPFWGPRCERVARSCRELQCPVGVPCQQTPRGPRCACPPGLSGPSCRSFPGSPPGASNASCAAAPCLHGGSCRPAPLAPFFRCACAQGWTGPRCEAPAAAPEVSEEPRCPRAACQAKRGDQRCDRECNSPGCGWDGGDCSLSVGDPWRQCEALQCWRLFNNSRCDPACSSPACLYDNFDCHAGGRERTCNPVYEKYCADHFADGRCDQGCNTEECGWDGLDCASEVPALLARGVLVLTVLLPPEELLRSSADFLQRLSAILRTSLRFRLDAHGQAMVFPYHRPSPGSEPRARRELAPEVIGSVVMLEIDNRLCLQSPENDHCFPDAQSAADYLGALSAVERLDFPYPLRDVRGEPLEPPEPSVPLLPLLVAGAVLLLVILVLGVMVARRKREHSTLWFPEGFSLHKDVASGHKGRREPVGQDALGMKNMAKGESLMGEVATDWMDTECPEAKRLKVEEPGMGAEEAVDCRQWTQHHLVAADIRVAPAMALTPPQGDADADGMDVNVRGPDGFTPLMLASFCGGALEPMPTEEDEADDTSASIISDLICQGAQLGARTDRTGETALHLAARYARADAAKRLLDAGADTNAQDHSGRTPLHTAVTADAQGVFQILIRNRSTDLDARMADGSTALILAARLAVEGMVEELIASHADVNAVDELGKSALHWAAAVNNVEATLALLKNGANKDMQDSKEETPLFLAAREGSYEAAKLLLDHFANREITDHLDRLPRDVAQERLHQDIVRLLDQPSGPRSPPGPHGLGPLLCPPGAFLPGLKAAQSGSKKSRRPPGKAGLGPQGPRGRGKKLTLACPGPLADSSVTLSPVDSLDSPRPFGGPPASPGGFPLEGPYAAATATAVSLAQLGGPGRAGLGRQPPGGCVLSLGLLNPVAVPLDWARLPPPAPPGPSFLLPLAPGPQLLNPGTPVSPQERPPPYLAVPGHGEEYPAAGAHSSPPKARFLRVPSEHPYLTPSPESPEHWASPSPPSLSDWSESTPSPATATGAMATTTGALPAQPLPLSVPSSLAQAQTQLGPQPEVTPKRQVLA
Sequence of Torsin-1A-interacting protein 2 (Homo sapiens) (Q8NFQ8 whole entry, looked up): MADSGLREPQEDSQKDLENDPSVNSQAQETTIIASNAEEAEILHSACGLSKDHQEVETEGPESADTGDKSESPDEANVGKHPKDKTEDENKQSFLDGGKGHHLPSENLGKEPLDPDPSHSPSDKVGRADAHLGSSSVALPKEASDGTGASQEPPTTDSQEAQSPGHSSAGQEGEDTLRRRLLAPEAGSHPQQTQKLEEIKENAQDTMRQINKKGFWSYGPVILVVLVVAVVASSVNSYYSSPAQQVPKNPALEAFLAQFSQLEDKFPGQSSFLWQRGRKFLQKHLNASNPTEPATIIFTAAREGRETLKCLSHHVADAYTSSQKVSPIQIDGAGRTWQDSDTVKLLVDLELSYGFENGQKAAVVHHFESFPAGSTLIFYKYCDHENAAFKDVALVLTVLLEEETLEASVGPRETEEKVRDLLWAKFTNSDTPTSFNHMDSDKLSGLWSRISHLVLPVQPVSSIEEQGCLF

| SMILES | composite z-score [1] | z-score [2] | z-score [3] | z-score [4] | composite z-score [5] | z-score [6] | composite z-score [7] | composite z-score [8] | composite z-score [9] | composite z-score [10] |
| --- | --- | --- | --- | --- | --- | --- | --- | --- | --- | --- |
| Cc1ccc(S[C@]2(C(=O)NCC(C)C)CC(=O)N(Cc3cc(C(F)(F)F)cc(C(F)(F)F)c3)[C@@H]2c2ccc(CO)cc2I)cc1 | 0.714 | -1.79 (inactive) | -1.94 (inactive) | 0.651 (inactive) | 0.736 | -0.161 (inactive) | 0.31 | -2.5 | -0.332 | -0.0824 |
| COc1cc2c(cc1OC)CN(C(=O)[C@@H]1[C@H]3C(=O)O[C@H](c4ccccc4)[C@H](c4ccccc4)N3[C@H](c3ccc(O)cc3)[C@@]13C(=O)Nc1ccc(C#CC4(O)CCCCCC4)cc13)CC2 | 1.55 | 0.739 (inactive) | -0.0727 (inactive) | 0.257 (inactive) | 3.46 | 0.395 (inactive) | -0.232 | 1.59 | 1.08 | 0.0685 |
| COC(=O)[C@@]1(Cc2ccccc2)[C@H]2c3cc(C(=O)N4CCCC4)n(Cc4cccc5ccccc45)c3C[C@H]2CN1C(=O)c1ccccc1 | -1.59 | 0.506 (inactive) | 1.56 (inactive) | 1.43 (inactive) | 2.54 | -0.395 (inactive) | 1.29 | -0.685 | 0.943 | 0.891 |
| O=C1OCCC/C=C\[C@H]2OC34C=CCN(CCN5CCOCC5)C(=O)[C@H]3N(CCCO)C(=O)[C@@H]4C12 (stereo not given in full) | -0.622 | -1.35 (inactive) | -0.632 (inactive) | -0.595 (inactive) | 3.54 | -0.44 (inactive) | -0.381 | -0.813 | -0.93 | -0.199 |
| CCOC(=O)C[C@H]1[C@H](OC(=O)c2cc3ccccc3oc2=O)[C@@H](NC(=O)Cc2ccc(OC)cc2)c2cc(OCCCO)ccc2N1C(=O)c1ccccc1 | 0.242 | -0.0987 (inactive) | -0.507 (inactive) | 0.279 (inactive) | 1.08 | 0.201 (inactive) | -0.139 | 0.558 | 0.0769 | -0.0174 |
| CC(C)(C)OC(=O)CC[C@]12N=C(c3ccc(OCCCO)cc3)O[C@H]1c1ccccc1N(CCS(=O)(=O)c1ccccc1)C2=O | 1.55 | 1.03 (inactive) | 1.65 (inactive) | 0.246 (inactive) | 3.17 | 0.522 (inactive) | 0.101 | 0.905 | 1.1 | 0.0288 |
| CN(C)C(=O)[C@]1(Cc2ccccc2N=[N+]=[N-])N=C(c2ccc(OCCCO)cc2)O[C@@H]1c1ccccc1 | 1.39 | -0.958 (inactive) | -2.29 (inactive) | -0.195 (inactive) | 3.02 | 0.677 (inactive) | 0.149 | 1.21 | 0.905 | -0.0512 |
| C#CCNC(=O)[C@H](Cc1ccccc1)NC(=O)CCC(=O)O | -1.17 | -0.136 (inactive) | 0.396 (inactive) | 0.0017 (inactive) | -0.906 | -0.361 (inactive) | -0.198 | -0.88 | -0.502 | -0.238 |
| CC(C)C[C@@H]1NC(=O)[C@H]2C[C@@H](C(=O)NCCCCCCN(C)C)[C@@H](c3ccc(O)cc3)N2C1=O | 1.56 | -0.924 (inactive) | -0.48 (inactive) | -0.734 (inactive) | 3.1 | -0.613 (inactive) | 0.0829 | 0.248 | 1.14 | 0.122 |
| COC(=O)[C@@]1(Cc2ccccc2)[C@H]2c3cc(C(=O)N4CCCC4)n(CC4CC4)c3C[C@H]2CN1C(=O)c1ccccc1 | 1.21 | 0.0645 (inactive) | 0.513 (inactive) | 0.667 (inactive) | 3.32 | -0.887 (inactive) | 0.508 | 0.294 | 1.05 | 0.776 |
| COCCOC(=O)N1C(=O)[C@@]2(c3cc(C#CC4=CCCCC4)ccc31)[C@H](C(=O)Nc1nc3ccccc3s1)[C@H]1C(=O)O[C@H](c3ccccc3)[C@H](c3ccccc3)N1[C@@H]2c1ccc(OCCO)cc1 | 1.58 | 2.47 (inactive) | 1.97 (inactive) | 2.07 (inactive) | 1.82 | 0.373 (inactive) | -0.119 | 1.23 | 1.14 | -0.0238 |
| CC1(C)[C@@H]2CC(C(O)C3C=CC4C(=O)N(c5ccccc5)C(=O)C4N3Nc3ccccc3)=C[C@H]1C2 (stereo not given in full) | -0.0035 | -0.4 (inactive) | 0.286 (inactive) | -0.136 (inactive) | 2.58 | -0.936 (inactive) | -0.0008 | -0.161 | 0.367 | -0.0431 |
| NCCCCCNC(=O)[C@@H]1C[C@@H]2C(=O)NCC(=O)N2[C@@H]1c1ccc(O)cc1 | 1.53 | -0.491 (inactive) | -0.723 (inactive) | 0.124 (inactive) | 2.51 | -0.031 (inactive) | -0.145 | 1.37 | 0.892 | -0.192 |
| COc1ccc(CCNC(=O)[C@@]2(C)c3ccccc3C(=O)N(Cc3cc(F)cc(C(F)(F)F)c3)[C@H]2c2ccc(CO)cc2)cc1 | 0.117 | -0.143 (inactive) | -0.995 (inactive) | 0.882 (inactive) | 2.3 | 0.449 (inactive) | -0.0112 | -0.969 | -0.42 | -0.0549 |
| O=C(C1N=C(c2ccc(OCCCO)cc2)N(c2ccccc2)O1)N1CCOCC1 (stereo not given) | 1.55 | -0.867 (inactive) | -0.992 (inactive) | -0.566 (inactive) | 2.22 | 1.75 (inactive) | -0.134 | 1.53 | 1.09 | 0.184 |
| [N-]=[N+]=NCc1ccccc1C[C@]1(C(=O)O)N=C(c2ccc(OCCCO)cc2)O[C@H]1c1ccccc1N=[N+]=[N-] | 1.56 | 0.869 (inactive) | -0.742 (inactive) | 0.924 (inactive) | 3.21 | 0.644 (inactive) | -0.128 | 0.435 | 1.14 | 0.012 |
| CN1C(=O)C2C=CC(C(O)C3CCCCC3)N(Nc3ccc([N+](=O)[O-])cc3[N+](=O)[O-])C2C1=O (stereo not given) | 1.52 | 0.492 (inactive) | 1.19 (inactive) | 0.68 (inactive) | 3.24 | -0.632 (inactive) | 0.191 | 0.219 | 1.03 | 0.0624 |
| C=CCOC(=O)[C@@H]1[C@H]2C(=O)O[C@H](c3ccccc3)[C@H](c3ccccc3)N2[C@H](c2ccc(OCCOC(=O)[C@@H]3C[C@@H]4C(=O)N[C@@H](Cc5ccccc5)C(=O)N4[C@@H]3c3ccc(O)cc3)cc2)[C@@]12C(=O)Nc1ccc(I)cc12 | 1.55 | 0.607 (inactive) | 1.18 (inactive) | 4.44 (inactive) | 2.06 | 1.37 (inactive) | -0.135 | 1.87 | 1.11 | -0.0828 |
| [N-]=[N+]=Nc1ccccc1[C@H]1OC(c2ccc(OCCCO)cc2)=N[C@@]1(Cc1ccccc1)C(=O)O | 1.3 | 0.206 (inactive) | -0.329 (inactive) | -1.06 (inactive) | 3.3 | 0.355 (inactive) | -0.0152 | 0.875 | 1.11 | -0.0351 |
| CC(C)[C@@H](CO)NC(=O)[C@H]1[C@@H](c2ccccc2)N(c2ccccc2)O[C@@H]1C | -0.159 | -0.0247 (inactive) | -0.207 (inactive) | 0.072 (inactive) | 1.02 | 1.08 (inactive) | -0.193 | 0.171 | -0.271 | -0.177 |
| CCN(CC)c1ccc(N2CC=CC34O[C@@H]5/C=C\CCC(C)OC(=O)C5[C@H]3C(=O)N(C(CO)C(C)C)[C@@H]4C2=O)cc1 (stereo not given in full) | 0.746 | -1.28 (inactive) | -0.892 (inactive) | -0.924 (inactive) | 3.28 | 0.41 (inactive) | -0.17 | -0.995 | -0.0778 | -0.13 |
